Source: PubChem (several laboratories)
Anthrax LF prot = Bacillus anthracis LF protease inhibitors, primary screen, biochemical, multiplex microsphere, MLPCN library; Lethal factor (Bacillus anthracis), P15917; multiplex microsphere protease cleavage assay; inhibition, % at 10 µM; 360,000 tested, 0.12% active; AID 588501, 2011
Mtb FBA inh = Mtb FBA enzyme inhibitors, primary screen, biochemical, fluorescence, strain H37Rv | 360,000 tested, 2.3% active | inhibition, % at 1 µM | Fructose-bisphosphate aldolase (Mycobacterium tuberculosis (strain ATCC 25618 / H37Rv)), … | AID 588726, 2011 | purified M. tuberculosis FBA, fluorescence read-out; in the data active = inhibition above about 27%
Target sequence (P9WQA3 whole entry, looked up): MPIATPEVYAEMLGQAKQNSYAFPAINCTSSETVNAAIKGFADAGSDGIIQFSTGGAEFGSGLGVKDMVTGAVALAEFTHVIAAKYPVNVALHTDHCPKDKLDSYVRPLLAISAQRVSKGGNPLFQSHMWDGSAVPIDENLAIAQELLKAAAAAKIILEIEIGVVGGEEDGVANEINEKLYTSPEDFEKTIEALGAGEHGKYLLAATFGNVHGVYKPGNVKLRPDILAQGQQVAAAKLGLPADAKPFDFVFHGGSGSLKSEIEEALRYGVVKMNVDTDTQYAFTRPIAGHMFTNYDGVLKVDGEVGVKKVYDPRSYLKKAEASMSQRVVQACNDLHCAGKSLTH
BoNT A protease = BoNT/A light chain protease inhibitors, primary screen, biochemical, flow cytometry, MLPCN library; Botulinum neurotoxin type A light chain protease (Clostridium botulinum A str. ATCC 3502); multiplex microsphere protease substrate cleavage; inhibition, % at 10 µM; 360,000 tested, 0.17% active
Autofluor counter = flagged as autofluorescent in microsphere protease counterscreen. compound autofluorescence counterscreen, microsphere flow cytometry; stronger effect = higher value. fluorescence intensity (concentration not given with the values). 360,000 tested, 3.1% active. AID 624483; in the data active = fluorescence intensity above about 16000; inconclusive = no clear call, values can overlap the other calls
GDH-TPI counter = GDH-TPI coupling enzyme inhibitors, primary screen, artefact control for M. tuberculosis FBA inhibitor project, biochemical, absorbance, full deck. GDH-TPI coupled enzyme counterscreen, NADH absorbance. 360,000 tested, 1.2% active. inhibition, % at 4.8 µM; in the data active = inhibition above about 30%
BoNT F protease = BoNT/F light chain protease inhibitors, primary screen, biochemical, flow cytometry, MLPCN library | Botulinum neurotoxin type F light chain protease (Clostridium botulinum) | Multiplex microsphere protease cleavage assay | inhibition, % at 10 µM | 360,000 tested, 0.22% active; in the data active = inhibition above about 35%, passing the limit was not always enough; inconclusive = no clear call, values can overlap the other calls
Of the large screens only hits and unclear results are named; the others gave an inactive call. Only some compounds are listed: those with a hit (about 6.7% of all), similar ones and a draw of the others. Cut-off read from the data, not from the text of the source, unless noted: active = inhibition above about 30%; inconclusive = no clear call, values can overlap the other calls; inactive = below that.

CCC(CC)NC(=O)C1CCN(S(=O)(=O)c2cccs2)CC1	Autofluor counter 23956
COc1cccc(-c2nnc(NC(=O)c3cccs3)s2)c1	GDH-TPI counter 35
Cc1cc(=O)oc2cc(NS(=O)(=O)c3ccccc3)ccc12	GDH-TPI counter 37, BoNT F protease inconclusive (no result: Mtb FBA inh)
COc1cc2c(c(OC)c1OC)-c1ccc(C(=O)O)cc1[C@@H](NC(C)=O)CC2	none
O=C(CC12CC3CC(CC(C3)C1)C2)NCC(=O)OCc1cc(=O)oc2ccc3ccccc3c12	Mtb FBA inh 36.0
CC(C)(C)NC(=O)CSc1n[nH]c(=O)n1-c1ccccc1	Autofluor counter 20863
COn1c(SC2CCCCC2)nc2ccccc2c1=O	Autofluor counter 17818
Cc1ccc(S(=O)(=O)N2CCC[C@H]2C(=O)NC2=NCCS2)cc1	none
CCN(C(=O)COC(=O)[C@H](C)N=C1NS(=O)(=O)c2ccccc21)C1CCS(=O)(=O)C1 (stereo partly drawn)	Anthrax LF prot inconclusive, Autofluor counter inconclusive
CCN(CC(=O)NCc1cccs1)c1ccc(S(=O)(=O)N2CCCC2)cn1	none
CCOC(=O)CC1(C)c2nc(NC(C)=O)sc2Cc2sc(NC(C)=O)nc21	Mtb FBA inh 160.8 (no result: GDH-TPI counter)
Cc1ccc(-n2c(CCC(=O)O)ccc2-c2cccs2)cc1	Autofluor counter 23564
O=C(CN1CCN(Cc2ccccc2)CC1)NC(=O)NCc1ccco1	none
CC1(C)Cc2cccc(OCC(=O)Nc3ccccc3N3CCOCC3)c2O1	Autofluor counter 16540
CCOC(=O)C1CCN(Cc2ccc(F)c(Br)c2)CC1	BoNT A protease inconclusive, Autofluor counter 20738
CC/C(=N\NC(=O)c1cc(C)oc1C)c1ccc(OC(F)F)cc1	none
Cc1ccc(Cn2nnc3c(=O)[nH]c(C4CCCN(C(=O)c5ccco5)C4)nc32)cc1 (stereo not drawn)	none
COc1ccc(/C=C2\SC(=O)N=C2N)cc1OC	none
NS(=O)(=O)c1ccc(C(=O)Nc2ccc(-c3nc4cccnc4s3)cc2)cc1	none
Cn1cncc1C#Cc1ccc2cc(C(C)(C)O)oc(=O)c2c1	GDH-TPI counter 31
CC(C)(C)c1ccc(-n2ncc3c2CCCC3NC(=O)CN2CCCC2=O)cc1 (stereo not drawn)	none
COc1cccc(C(=O)Nc2nc(-c3ccc4c(c3)OCO4)cs2)c1	none
CN(C(=O)c1cccc(NC(=O)Cc2ccc(NC(=O)C3CCCN(S(=O)(=O)c4cccc([N+](=O)[O-])c4)C3)cc2)c1)C1CCCC1 (stereo not drawn)	none
Cc1ccc(CSc2ncnc3c2cnn3Cc2ccccc2)cc1C	Autofluor counter 21383
COc1ccc(-c2cc3ccc(OCc4nn[nH]n4)cc3oc2=O)cc1OC	GDH-TPI counter 42.2
O=C(/C=C\c1ccc(-c2ccccc2)o1)c1ccccc1	BoNT A protease 66.4
CC(=O)c1c(C)oc2ccc(OCc3ccccc3)cc12	none
CCN(CC)C(=O)c1ccc(NC(=O)c2cccc(F)c2)cc1	Autofluor counter 20909
COc1ccc(NC(=O)CC2C(=O)N(CCc3ccccc3)C(=S)N2Cc2cccnc2)cc1 (stereo not drawn)	Autofluor counter 20810
COc1cc(OC)c(OC)cc1/C=N/NC(=O)c1ccc(=O)n(C)c1	GDH-TPI counter 54
O=C(Cn1c(=O)n(-c2ccccc2)c(=O)c2sccc21)N1CCCC1	Autofluor counter 23839
O=C(Nc1cccc(-c2cccc(F)c2)c1)C1CCN(C2CCC2)CC1	none
CC(Oc1ccc(Cl)cc1)C(=O)Nc1ccccc1N1CCOCC1 (stereo not drawn)	none
CC1(C)C=C(c2ccc(C=O)s2)CC(C)(C)N1C=O	GDH-TPI counter 31.8
COc1ccccc1N1CCN(Cc2cccc(OC)c2OC)CC1	none
Cn1c(CCCNC(=O)c2cccs2)nc2ccccc21	none
COc1cccc(-c2nnc3n2N=C(c2cccc(Br)c2)CS3)c1	BoNT A protease inconclusive, Autofluor counter 20881
CC(C)CC(=O)Nc1cccc(-c2nc3ccccc3o2)c1	Autofluor counter 23031
O=C(CSc1nnc(N2CCCC2)n1-c1cccc(Cl)c1)N1CCN(c2ccccn2)CC1	none
